Measurements published in the supplement of paper PMC13380429.

Each molecule was assayed on Vero E6 infected with SARS-CoV-2 (assay: morphology score (similarity to uninfected cells); higher = more like uninfected cells). Conditions: 24 h.
In the case of `CCOC(=O)[C@H](CCc1ccccc1)N[C@@H](C)C(=O)N(CC(=O)O)C1Cc2ccccc2C1` [delapril] (10 µM), the morphology score is reported as -0.0271.
`CC(C)(C)C(=O)NCCCC(=O)O` [pivagabine] (10 µM) was tested, and the morphology score was 0.0513.
For `COc1cc(/C=C/C(=O)CC(=O)/C=C/c2ccc(O)c(OC)c2)ccc1O` [curcumin] (10 µM), the morphology score was 0.548.
`CN1CCc2c(c3ccccc3n2Cc2ccccc2)C1` [mebhydrolin] (10 µM) showed a morphology score of 0.242.
Work on `CN(C)C(=O)N[C@H]1CC[C@H](CCN2CCN(c3cccc(Cl)c3Cl)CC2)CC1` [cariprazine] (10 µM) yielded a morphology score of -0.0979.
For `O=C(Nc1ccccc1)c1cc([N+](=O)[O-])ccc1Cl` (10 µM), the morphology score was 0.103.
`Cc1csc2c(N[C@@H](C)CN3CCN(S(=O)(=O)c4ccc(Cl)c(Cl)c4)CC3)ncnc12` [LPA2-antagonist-1] (10 µM) was tested, and the morphology score was 0.142.
`O=C(O)CC1CC(c2ccccc2)=NO1` (stereo not given) (10 µM) showed a morphology score of -0.0313.
`CCN1CCC[C@H]1CNC(=O)c1c(O)c(Cl)cc(Cl)c1OC` [raclopride] (10 µM) showed a morphology score of 0.124.
In the case of `O=C1Cc2cc(CCN3CCN(c4nsc5ccccc45)CC3)c(Cl)cc2N1` [ziprasidone] (10 µM), the morphology score is reported as 0.328.
Work on `CCN(CCNC(=O)Nc1ccccc1Br)c1cccc(C)c1` (10 µM) yielded a morphology score of -0.0408.
`CN1C(=O)N(c2cc(Cl)cc(Cl)c2)C(=O)[C@]12CN(Cc1cc(C(=O)O)cs1)C[C@H]2c1ccc(C#N)cc1` (10 µM) showed a morphology score of 0.281.
`Cc1cnc(C(=O)O)c[n+]1[O-]` [acipimox] (10 µM) gave a morphology score of 0.0683.
Work on `CNC(=O)c1c(I)c(NC(C)=O)c(I)c(C(=O)O)c1I` [iothalamic-acid-d3] (10 µM) yielded a morphology score of 0.143.
`O=C1NN(C(=O)Nc2ccc(Br)cc2)[C@@H](c2ccccc2)[C@@H]1c1ccccc1` (10 µM) gave a morphology score of -0.176.
In the case of `Clc1cc(Cl)c(OCC#CI)cc1Cl` [haloprogin] (10 µM), the morphology score is reported as 0.57.
In the case of `O=C(O)c1c2ccccc2cc2ccccc12` [9-anthracenecarboxylic-acid] (10 µM), the morphology score is reported as 0.252.
`C[C@]12CC[C@H](O)C[C@H]1CC[C@@H]1[C@@H]2CC[C@]2(C)[C@@H](C3=CC(=O)OC3)CC[C@]12O` [digitoxigenin] (0.833333 µM) was tested, and the morphology score was -0.0679.
Work on `O=C(O)/C=C1\CCCc2ccccc2[C@H]1O` (racemic) (10 µM) yielded a morphology score of 0.0116.
For `CC(=O)O[C@H]1C[C@@H]2CC[C@@H]3[C@H](CC[C@@]4(C)[C@H]3C[C@H]([N+]3(C)CCCCC3)[C@@H]4OC(C)=O)[C@@]2(C)C[C@@H]1[N+]1(C)CCCCC1` [pancuronium] (10 µM), the morphology score was 0.254.
`COc1ccc(-c2cc(=S)ss2)cc1` [anethole-trithione] (10 µM) gave a morphology score of 0.0605.
`CC(C(=O)O)c1ccc2c(c1)[nH]c1ccc(Cl)cc12` (stereo not given) [carprofen] (10 µM) gave a morphology score of -0.0165.
Molecule `COc1ccc(CC(=O)NC(/N=C(\NC#N)Nc2cccc3ncccc23)C(C)(C)C)cc1OC` (stereo not given) (10 µM) has a morphology score of 0.297.
Work on `O=C1C=Cc2cc(Br)ccc2C1=O` [bonaphthone] (10 µM) yielded a morphology score of -0.0263.
`Cc1nc(C)c(Cl)c(O)c1Cl` [clopidol] (10 µM) showed a morphology score of -0.0297.
`O=C(Nc1ccccc1C(=O)Nc1ccc(CCO)cc1)c1ccc([N+](=O)[O-])cc1` (10 µM) gave a morphology score of -0.0336.
With `COc1cc(OC)cc(N(CCNC(C)C)c2ccc3ncc(-c4cnn(C)c4)nc3c2)c1` [erdafitinib] (0.833333 µM) the morphology score was 0.151.
`O=C(O)/C=C(/CC(=O)O)C(=O)O` [cis-aconitic-acid] (10 µM) gave a morphology score of -0.118.
Work on `CC(C)NCC(O)c1ccc(N)c(C#N)c1` (stereo not given) [cimaterol] (10 µM) yielded a morphology score of -0.059.
Molecule `Cc1ccc(-c2nn(C(C)(C)CNC(=O)c3ncccc3C)c3ncnc(N)c23)cc1` [WEHI-345-analog] (0.833333 µM) has a morphology score of -0.0639.
For `CN1CCN(C(=O)C2C(C(=O)O)[C@H]3CC[C@@H]2O3)CC1` (stereo not given in full) (10 µM), the morphology score was 0.0648.
`Cc1cccc(C)c1NC(=O)C[N+](C)(C)C` (10 µM) gave a morphology score of 0.198.
`CCOC(=O)C1=C(C)NC(C)=C(C(=O)OC)C1c1cccc(Cl)c1Cl` (stereo not given) [felodipine] (10 µM) showed a morphology score of 0.224.
`Cc1cc(C(C)(C)C)c(O)c(C)c1CC1=NCCN1` [oxymetazoline] (10 µM) showed a morphology score of 0.233.
In the case of `Nc1nc(Cl)nc2c1ncn2[C@@H]1O[C@H](CO)[C@@H](O)[C@@H]1F` [clofarabine] (0.833333 µM), the morphology score is reported as 0.11.
For `Clc1ccc2c(NCCNc3ccnc4cc(Cl)ccc34)ccnc2c1` (10 µM), the morphology score was 0.0758.
Work on `COCC[n+]1c2c(n(Cc3cnccn3)c1C)C(=O)c1ccccc1C2=O` (0.833333 µM) yielded a morphology score of 0.0783.
In the case of `CC(C)(C)NC[C@H](O)COc1cccc2c1CCCC2=O` [levobunolol] (10 µM), the morphology score is reported as 0.0302.
`CCOC(=O)c1ccc(N)cc1` [benzocaine] (10 µM) gave a morphology score of -0.0142.

Each molecule was assayed on Vero E6 infected with SARS-CoV-2 (assay: SARS-CoV-2 infection rate relative to infected DMSO; higher = more infection, active = 60 or less). Conditions: 24 h.
In the case of `CCOC(=O)[C@H](CCc1ccccc1)N[C@@H](C)C(=O)N(CC(=O)O)C1Cc2ccccc2C1` [delapril] (10 µM), the SARS-CoV-2 infection rate is reported as 108% (inactive).
`CC(C)(C)C(=O)NCCCC(=O)O` [pivagabine] (10 µM) was tested, and the SARS-CoV-2 infection rate was 105% (inactive).
In the case of `COc1cc(/C=C/C(=O)CC(=O)/C=C/c2ccc(O)c(OC)c2)ccc1O` [curcumin] (10 µM), the SARS-CoV-2 infection rate is reported as 61.5% (inactive).
With `CN1CCc2c(c3ccccc3n2Cc2ccccc2)C1` [mebhydrolin] (10 µM) the SARS-CoV-2 infection rate was 104% (inactive).
With `CN(C)C(=O)N[C@H]1CC[C@H](CCN2CCN(c3cccc(Cl)c3Cl)CC2)CC1` [cariprazine] (10 µM) the SARS-CoV-2 infection rate was 113% (inactive).
For `O=C(Nc1ccccc1)c1cc([N+](=O)[O-])ccc1Cl` (10 µM), the SARS-CoV-2 infection rate was 94.5% (inactive).
In the case of `Cc1csc2c(N[C@@H](C)CN3CCN(S(=O)(=O)c4ccc(Cl)c(Cl)c4)CC3)ncnc12` [LPA2-antagonist-1] (10 µM), the SARS-CoV-2 infection rate is reported as 100% (inactive).
`O=C(O)CC1CC(c2ccccc2)=NO1` (stereo not given) (10 µM) was tested, and the SARS-CoV-2 infection rate was 116% (inactive).
`CCN1CCC[C@H]1CNC(=O)c1c(O)c(Cl)cc(Cl)c1OC` [raclopride] (10 µM) was tested, and the SARS-CoV-2 infection rate was 104% (inactive).
For `O=C1Cc2cc(CCN3CCN(c4nsc5ccccc45)CC3)c(Cl)cc2N1` [ziprasidone] (10 µM), the SARS-CoV-2 infection rate was 100% (inactive).
In the case of `CCN(CCNC(=O)Nc1ccccc1Br)c1cccc(C)c1` (10 µM), the SARS-CoV-2 infection rate is reported as 112% (inactive).
For `CN1C(=O)N(c2cc(Cl)cc(Cl)c2)C(=O)[C@]12CN(Cc1cc(C(=O)O)cs1)C[C@H]2c1ccc(C#N)cc1` (10 µM), the SARS-CoV-2 infection rate was 92.5% (inactive).
With `Cc1cnc(C(=O)O)c[n+]1[O-]` [acipimox] (10 µM) the SARS-CoV-2 infection rate was 108% (inactive).
For `CNC(=O)c1c(I)c(NC(C)=O)c(I)c(C(=O)O)c1I` [iothalamic-acid-d3] (10 µM), the SARS-CoV-2 infection rate was 104% (inactive).
With `O=C1NN(C(=O)Nc2ccc(Br)cc2)[C@@H](c2ccccc2)[C@@H]1c1ccccc1` (10 µM) the SARS-CoV-2 infection rate was 108% (inactive).
`Clc1cc(Cl)c(OCC#CI)cc1Cl` [haloprogin] (10 µM) was tested, and the SARS-CoV-2 infection rate was 32% (active).
`O=C(O)c1c2ccccc2cc2ccccc12` [9-anthracenecarboxylic-acid] (10 µM) was tested, and the SARS-CoV-2 infection rate was 89.5% (inactive).
For `C[C@]12CC[C@H](O)C[C@H]1CC[C@@H]1[C@@H]2CC[C@]2(C)[C@@H](C3=CC(=O)OC3)CC[C@]12O` [digitoxigenin] (0.833333 µM), the SARS-CoV-2 infection rate was 108% (inactive).
`O=C(O)/C=C1\CCCc2ccccc2[C@H]1O` (racemic) (10 µM) was tested, and the SARS-CoV-2 infection rate was 100% (inactive).
For `CC(=O)O[C@H]1C[C@@H]2CC[C@@H]3[C@H](CC[C@@]4(C)[C@H]3C[C@H]([N+]3(C)CCCCC3)[C@@H]4OC(C)=O)[C@@]2(C)C[C@@H]1[N+]1(C)CCCCC1` [pancuronium] (10 µM), the SARS-CoV-2 infection rate was 102% (inactive).
`COc1ccc(-c2cc(=S)ss2)cc1` [anethole-trithione] (10 µM) was tested, and the SARS-CoV-2 infection rate was 104% (inactive).
`CC(C(=O)O)c1ccc2c(c1)[nH]c1ccc(Cl)cc12` (stereo not given) [carprofen] (10 µM) was tested, and the SARS-CoV-2 infection rate was 108% (inactive).
`COc1ccc(CC(=O)NC(/N=C(\NC#N)Nc2cccc3ncccc23)C(C)(C)C)cc1OC` (stereo not given) (10 µM) was tested, and the SARS-CoV-2 infection rate was 97% (inactive).
In the case of `O=C1C=Cc2cc(Br)ccc2C1=O` [bonaphthone] (10 µM), the SARS-CoV-2 infection rate is reported as 103% (inactive).
`Cc1nc(C)c(Cl)c(O)c1Cl` [clopidol] (10 µM) was tested, and the SARS-CoV-2 infection rate was 108% (inactive).
`O=C(Nc1ccccc1C(=O)Nc1ccc(CCO)cc1)c1ccc([N+](=O)[O-])cc1` (10 µM) was tested, and the SARS-CoV-2 infection rate was 112% (inactive).
In the case of `COc1cc(OC)cc(N(CCNC(C)C)c2ccc3ncc(-c4cnn(C)c4)nc3c2)c1` [erdafitinib] (0.833333 µM), the SARS-CoV-2 infection rate is reported as 108% (inactive).
With `O=C(O)/C=C(/CC(=O)O)C(=O)O` [cis-aconitic-acid] (10 µM) the SARS-CoV-2 infection rate was 110% (inactive).
For `CC(C)NCC(O)c1ccc(N)c(C#N)c1` (stereo not given) [cimaterol] (10 µM), the SARS-CoV-2 infection rate was 104% (inactive).
`Cc1ccc(-c2nn(C(C)(C)CNC(=O)c3ncccc3C)c3ncnc(N)c23)cc1` [WEHI-345-analog] (0.833333 µM) was tested, and the SARS-CoV-2 infection rate was 122% (inactive).
In the case of `CN1CCN(C(=O)C2C(C(=O)O)[C@H]3CC[C@@H]2O3)CC1` (stereo not given in full) (10 µM), the SARS-CoV-2 infection rate is reported as 110% (inactive).
For `Cc1cccc(C)c1NC(=O)C[N+](C)(C)C` (10 µM), the SARS-CoV-2 infection rate was 97% (inactive).
For `CCOC(=O)C1=C(C)NC(C)=C(C(=O)OC)C1c1cccc(Cl)c1Cl` (stereo not given) [felodipine] (10 µM), the SARS-CoV-2 infection rate was 112% (inactive).
`Cc1cc(C(C)(C)C)c(O)c(C)c1CC1=NCCN1` [oxymetazoline] (10 µM) was tested, and the SARS-CoV-2 infection rate was 100% (inactive).
For `Nc1nc(Cl)nc2c1ncn2[C@@H]1O[C@H](CO)[C@@H](O)[C@@H]1F` [clofarabine] (0.833333 µM), the SARS-CoV-2 infection rate was 94.5% (inactive).
With `Clc1ccc2c(NCCNc3ccnc4cc(Cl)ccc34)ccnc2c1` (10 µM) the SARS-CoV-2 infection rate was 108% (inactive).
